Screens deposited in PubChem by National Center for Advancing Translational Sciences (NCATS).
GALK inh: blocks human galactokinase activity; P51570; Potency, µM (series often up to 57.5 µM), usual class: inhibitors; 270,000 tested, 0.007% active; Purified GALK, Kinase-Glo residual ATP luminescence
Target sequence (P51570 whole entry, looked up): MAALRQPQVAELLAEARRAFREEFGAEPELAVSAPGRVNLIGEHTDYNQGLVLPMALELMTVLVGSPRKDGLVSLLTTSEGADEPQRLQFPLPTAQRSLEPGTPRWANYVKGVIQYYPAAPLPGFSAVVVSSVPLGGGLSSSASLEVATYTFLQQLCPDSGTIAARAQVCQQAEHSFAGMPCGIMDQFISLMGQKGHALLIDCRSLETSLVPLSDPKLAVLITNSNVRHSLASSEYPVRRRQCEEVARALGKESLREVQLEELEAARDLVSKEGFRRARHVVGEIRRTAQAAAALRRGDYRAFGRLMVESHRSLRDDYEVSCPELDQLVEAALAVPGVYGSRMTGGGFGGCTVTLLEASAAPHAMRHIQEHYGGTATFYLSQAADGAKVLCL
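GALK at 5 nM final was combined with compound, 35 uM ATP and 100 uM galactose in HEPES pH8.0 with MgCl2 and DTT. The reaction ran one hour at room temperature before luminescent ATP detection.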
CBFb RUNX1 block: CBF-beta/RUNX1 interaction disruption; AlphaScreen CBFb-His/RUNX1-biotin binding, biochemical; Potency, µM (top dose mostly 59.8 µM), actives largely listed as inhibitors; 230,000 tested, under 10 active
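AlphaScreen proximity signal reports loss of binding between His-tagged CBF-beta and biotin-labelled RUNX1, each at 30 nM. Proteins are pre-associated for 20 minutes, compounds added for 15 minutes, then beads for 90 minutes, all at ambient temperature.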
Tb PFK inh: inhibitors of T. brucei phosphofructokinase; T. brucei PFK, ADP-Glo luminescence; Potency, µM (doses to about 57.5 µM), most hits filed as inhibitors; 330,000 tested, 0.17% active; AID 485367; note: nearly all actives have a fitted effect of over 60% in size
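PFK 1.25 nM, F6P 0.5 mM, ATP 0.1 mM, 0.1 M TEA pH 8.0, 5 mM MgCl2, 0.01% Tween20, 0.1% BSA; 45 min RT. ADP-Glo readout. qHTS titration up to 57 uM; curves fitted, compounds curve-classed.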
PKM2 act: increases activity of human pyruvate kinase M2. P14618. purified PKM2, Kinase-Glo ATP luminescence, activation; response scale: 0% is enzyme alone, no compound. Potency, µM (top dose mostly 57.5 µM), actives largely listed as activators. 260,000 tested, 0.34% active. AID 1631; note: nearly all actives have a fitted effect of over 55% in size
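Purified hPK-M2 (>95%) run at intermediate activity with 0.1 mM ADP and 0.5 mM PEP in 50 mM imidazole pH 7.2, KCl, MgCl2; 1 h room temperature. ATP formed read by Kinase-Glo luminescence; normalized to uninhibited and no-enzyme controls.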
Luc counter: counter-screen: inhibitors of Kinase-Glo firefly luciferase | Q27757 | Kinase-Glo luciferase, ATP luminescence, 8 min | Potency, µM (highest dose often 38.3 µM), actives largely listed as inhibitors | 200,000 tested, 0.28% active | AID 1379; note: nearly all actives have a fitted effect of over 60% in size
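Recombinant Kinase-Glo luciferase, 10 uM ATP (linear range), luciferin; imidazole pH 7.2 / KCl / MgCl2 / Tween / BSA buffer; 8 min RT; luminescence.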
Numbers stand for hits; - = inactive; ? = inconclusive; . = not tested or not shown; [ ] = another dose, or the depositor's remark. Sampled rows, rich in hits. Any-hit rate of the full collection: about 0.56%. Calls come from the whole dose curve; as a rule, active = well fitted curve in the direction sought with a large enough effect; inconclusive = small, poorly fitted or top-dose-only effect, or another doubt; inactive = no such curve, though single readings can be large; an effect the other way counts as inactive or inconclusive.

SMILES	GALK inh	CBFb RUNX1 block	Tb PFK inh	PKM2 act	Luc counter
CC(C)[C@@H]1NC(=O)[C@H](CCCCN)NC(=O)[C@@H](Cc2c[nH]c3ccccc23)NC(=O)[C@H](Cc2ccc(O)cc2)NC(=O)[C@@H](NC(=O)[C@H](N)Cc2ccccc2)CSSC[C@@H](C(=O)N[C@@H](Cc2c[nH]c3ccccc23)C(N)=O)NC1=O	.	-	.	.	.
CC1=CC(=O)C2=C(C)CC[C@H]3[C@H](C)C(=O)O[C@@H]3C12 (stereo not given in full)	.	-	.	.	.
COC(=O)[C@H](Cc1ccccc1)NC(=O)O[C@@H]1C(=O)c2cc(OC)ccc2O[C@H]1c1cccc(OC)c1	.	?	.	.	-
COc1ccc(S(=O)(=O)c2ccc(OCC3CO3)cc2)cc1 (stereo not given)	-	-	-	?	-
N/C(=N\OCc1ccc([N+](=O)[O-])cc1)c1ccccn1	-	-	-	-	10µM
C/C(=N/OC(=O)c1ccc(C)cc1)c1cccs1	-	-	?	-	12.6µM
O=S(=O)(NCc1cccnc1)c1cccn1-c1ncc(C(F)(F)F)cc1Cl	-	-	-	22µM	-
c1ccc2c(c1)ccc1nnc(SCc3ccc4c(c3)OCCO4)n12	-	-	-	22.4µM	-
CC(C)C[C@@H](/C=C/S(C)(=O)=O)NC(=O)[C@H](CC(C)C)NC(=O)[C@H](CC(C)C)NC(=O)OCc1ccccc1	.	-	.	.	.
O=C1/C(=C\c2ccco2)SC(=S)N1C1CCCCC1	-	.	-	-	.
Cc1ccc(S(=O)(=O)c2cc3cc(Br)ccc3oc2=O)cc1	-	-	-	?	-
Cc1ccc(-c2nc(N/N=C/c3cccc([N+](=O)[O-])c3)c3ccccc3n2)cc1	-	-	-	-	-
COc1ccc(OC)c(Nc2nc(=O)c3cccnc3s2)c1	-	-	-	8.91µM	11.2µM
O=S(=O)(O)C(c1ccccc1)[C@@H](O)c1ccccc1 (stereo not given in full)	.	.	.	.	-[7.66 µM]
CCOC(=O)[C@]1(CC(=O)O)CCCC1=O	.	.	.	.	-[7.66 µM]
COc1ccc(Cn2c(/C=C/c3ccccc3)nc3ccccc32)cc1	-	?	-	-	?
CCn1cc([N+](=O)[O-])c(C(=O)N2N=C(c3ccc(Cl)c(Cl)c3)CC2c2ccccc2O)n1 (stereo not given)	-	?	-	22.4µM	-
CC(C)C[C@H](NC(=O)[C@@H]1CCCN1C(=O)[C@H](Cc1ccccc1)NC(=O)[C@H](C)NC(=O)[C@H](CCC(=O)O)NC(=O)[C@H](C)NC(=O)[C@H](CO)NC(=O)[C@H](CCC(=O)O)NC(=O)[C@H](CC(=O)O)NC(=O)[C@H](CCC(=O)O)NC(=O)[C@H](C)NC(=O)CNC(=O)[C@H](CC(N)=O)NC(=O)[C@@H]1CCCN1C(=O)[C@H](Cc1ccc(O)cc1)NC(=O)[C@@H](NC(=O)[C@H](CCCCN)NC(=O)[C@@H](NC(=O)[C@@H]1CCCN1C(=O)[C@@H](N)CCCNC(=N)N)C(C)C)C(C)C)C(=O)N[C@@H](CCC(=O)O)C(=O)N[C@@H](Cc1ccccc1)C(=O)O	.	-	.	.	.
O=C(c1ccco1)N1CCN(C(=O)c2cc(-c3ccccn3)nc3ccccc23)CC1	-	-	-	20µM	-
COc1ccccc1NS(=O)(=O)c1cc(NC(=O)c2[nH]c(C)c(C(C)=O)c2C)ccc1N1CCOCC1	-	-	-	16µM	.
Cc1ccc(-c2nc(N/N=C/c3cccnc3)c3ccccc3n2)cc1	-	-	-	-	7.94µM
CC(C)Cn1c(/C=C/c2ccccc2)nc2ccccc21	-	?	-	-	.
CC(C)C(=O)NC(=O)C1CCCN1C(=O)/C=C/c1ccccc1 (stereo not given)	.	-[13.1 µM]	.	.	.
Cc1ccc(Nc2nc(=O)c3cccnc3s2)cc1	-	-	-	-	-
C=CCc1cccc(/C=N/NC(=O)CN2CCN(Cc3ccccc3)CC2)c1O	.	-	.	.	.
SMILES	GALK inh	CBFb RUNX1 block	Tb PFK inh	PKM2 act	Luc counter
O=S(=O)(Nc1ccccc1)c1ccc(-c2csnn2)cc1	-	-	-	14.1µM	.
OC[C@H](CCc1c[nH]c2ccccc12)c1c[nH]c2ccccc12	.	.	.	.	-[7.66 µM]
O=[N+]([O-])c1ccc2c(c1)ncn2CCc1ccccc1	-	.	-	7.08µM	.
C=CC1=C2C=C(C3CC3)N(C3CCCC3)C=C2C(=O)C(C)(OC(=O)c2ccco2)C1=O (stereo not given)	.	-[13.1 µM]	.	-[11.5 µM]	-[7.66 µM]
CCN(CC)CCCC(C)NC(=O)c1ccc(Cc2nc3ccccc3[nH]2)cc1 (stereo not given)	.	.	.	.	-
CCN(C(=O)COC(=O)c1cccnc1Nc1ccccc1F)C1CCS(=O)(=O)C1 (stereo not given)	-	-	-	-	10µM
O=[N+]([O-])c1ccc2c(c1)ncn2-c1ccccc1	.	-	-	-	-
CCOc1cc(/C=C(\C#N)C(N)=O)ccc1OS(=O)(=O)c1ccccc1	-	-	-	14µM	-
CCn1nnnc1-c1ccc(OC)c(S(=O)(=O)Nc2ccc(C)c(C)c2)c1	-	-	-	15.8µM	-
Cc1ccc(O)c(N=Nc2ccccc2)n1	.	-	.	.	2.82µM
N/C(=N\OC(=O)c1ccccc1)c1ccccn1	-	-	?	-	1.41µM
O=c1c(O[C@@H]2O[C@H](CO)[C@@H](O)[C@H](O)[C@H]2O)c(-c2ccc(O)c(O)c2)oc2cc(O)cc(O)c12	-	-	?	-	.
Cn1c(=O)c2[nH]c(-c3ccccc3)c(O)c2n(C)c1=O	-	-	-	1.4µM	-
Cc1ccc(C(=O)C2=C(O)C(=O)N(c3ncccn3)C2c2cccc(Cl)c2)o1 (stereo not given)	-	-	-	6.31µM	-
Cc1ccc(-n2nc3c(n2)/C(=N/O)CC/C3=N\O)cc1	-	-	-	-	12.6µM
CC(C)C[C@H](N)c1nnc(S(=O)(=O)Cc2ccc(F)cc2)o1	-	-	-	10µM	-
N/C(=N\OC(=O)c1ccc2c(c1)OCO2)c1cccc([N+](=O)[O-])c1	-	-	-	-	-
O=C(CSc1nnc2ccc3ccccc3n12)N1CCOCC1	-	-	-	-	-
O=C(N/N=C/c1ccc(OCC(=O)N2CCCCC2)cc1)c1ccccc1	-	-	-	-	-
O=C(OCC(=O)N1CCN(C(=O)c2ccco2)CC1)c1cc(-c2ccco2)nc2ccccc12	-	?	-	15.8µM	-
CCC(/C=C1\Sc2ccc(OC)cc2N1CCO)=C\c1sc2ccc(OC)cc2[n+]1CCO	-	?	?	-	10µM
COc1ccccc1NS(=O)(=O)c1cc(NC(=O)c2ccc(=O)[nH]c2)ccc1N1CCOCC1	-	-	-	-	-
Cc1ccc(-c2cc3nc(-c4ccccc4)cc(N)n3n2)cc1	-	-	-	-	-
COc1ccc(-c2nc(NC(=O)c3[nH]c(C)c(C(C)=O)c3C)sc2C)cc1	-	-	-	7.94µM	-
CCn1c(/C=C/c2ccccc2)nc2ccccc21	-	-	-	-	10µM
Cn1c(Cc2ccccc2)nnc1SCC(=O)N1CCN(c2ccccc2)CC1	-	-	-	12.6µM	-
COc1ccc(/C=C/c2nc3ccccc3n2C)cc1	-	-	?	-	2.82µM
CC(C)Oc1ccc(CNC(=O)Cn2ccc3cc(S(=O)(=O)N4CCCC4)ccc32)cc1	-	.	-	-	.
Cc1ncsc1C(=O)Nc1nc2c(s1)CCCC2	-	-	-	-	6.3µM
